In PubChem BioAssay (Tox21):
Results filed as inconclusive are left out. Activity calls are given as the source filed them. Unless noted, calls come from the whole dose curve; as a rule, active = well fitted curve in the direction sought with a large enough effect in the repeat runs; inconclusive = weak or mixed curves; inactive = no such curve, though single readings can be large; an effect the other way counts as inactive or inconclusive.

Legend:
[1] = qHTS assay to identify small molecule agonists or antagonists of the thyroid stimulating hormone receptor (TSHR) signaling pathway - wild type cell line counter screen (AID 1259384; calls by dose curve)
How it was run: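 Counter screen in untransfected Hek293: compounds (15-point titration, triplicate) plus phosphodiesterase inhibitor Ro20-1724 added after 18 h plating; 30 min RT. Intracellular cAMP via competitive d2/cryptate immunoassay, 1 h incubation.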

[2] = biological target: Thyrotropin receptor (Homo sapiens) (UniProt P16473); assay: qHTS assay to identify small molecule antagonists of the thyroid stimulating hormone receptor (TSHR) signaling pathway (AID 1259385; calls by dose curve; note: nearly all actives have a fitted effect of over 20% in size)
Thyrotropin receptor (Homo sapiens), sequence (P16473 whole entry, looked up): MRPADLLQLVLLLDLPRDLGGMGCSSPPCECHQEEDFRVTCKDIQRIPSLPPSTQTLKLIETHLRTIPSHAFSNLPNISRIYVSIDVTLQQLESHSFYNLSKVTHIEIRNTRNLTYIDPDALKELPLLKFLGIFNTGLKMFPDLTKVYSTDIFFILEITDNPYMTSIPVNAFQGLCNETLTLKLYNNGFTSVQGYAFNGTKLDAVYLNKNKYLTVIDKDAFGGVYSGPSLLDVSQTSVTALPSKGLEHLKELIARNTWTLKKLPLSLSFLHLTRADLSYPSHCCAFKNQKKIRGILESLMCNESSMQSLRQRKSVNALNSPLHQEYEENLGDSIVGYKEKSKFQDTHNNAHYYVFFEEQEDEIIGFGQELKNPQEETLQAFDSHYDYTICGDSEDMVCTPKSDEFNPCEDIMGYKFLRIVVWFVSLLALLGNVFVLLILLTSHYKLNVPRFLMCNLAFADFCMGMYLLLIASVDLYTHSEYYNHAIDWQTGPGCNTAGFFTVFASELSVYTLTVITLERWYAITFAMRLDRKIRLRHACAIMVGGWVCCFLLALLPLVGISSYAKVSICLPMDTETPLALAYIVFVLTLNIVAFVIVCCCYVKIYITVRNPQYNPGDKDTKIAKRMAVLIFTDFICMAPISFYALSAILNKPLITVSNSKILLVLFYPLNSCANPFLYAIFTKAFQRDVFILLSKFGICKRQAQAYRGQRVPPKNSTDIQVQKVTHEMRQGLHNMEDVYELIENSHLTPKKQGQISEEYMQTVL
How it was run: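 Antagonist mode: compound-treated TSHR-expressing HEK293 cells were stimulated with 1.5 ng/mL TSH (final) in presence of Ro20-1724 for 30 min at RT. HTRF cAMP detection after 1 h; each compound tested at 15 concentrations, triplicate.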

[3] = qHTS assay to identify small molecule agonists of the estrogen receptor alpha (ER-alpha) signaling pathway in the presence of an antagonist - cell viability counter screen (AID 1259386);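 note: series mostly up to about 92 µM; cells exposed to compounds for 22 h at 37 °C before the viability read; nearly all actives have a fitted effect of over 30% in size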
How it was run: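 Read-out: CellTiter-Fluor fluorescence after 1hr reagent incubation, measured in the same wells as the luciferase readout. VM7Luc4E2 cells were exposed to 15 compound concentrations with 10.0nM ICI-182,780 for 22hr at 37C.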

[4] = biological target: Progesterone receptor (Homo sapiens) (UniProt P06401); assay: qHTS assay to identify small molecule agonists of the progesterone receptor (PR) signaling pathway (AID 1346784; calls by dose curve; note: nearly all actives have a fitted effect of over 30% in size)
Progesterone receptor (Homo sapiens), sequence (P06401 whole entry, looked up): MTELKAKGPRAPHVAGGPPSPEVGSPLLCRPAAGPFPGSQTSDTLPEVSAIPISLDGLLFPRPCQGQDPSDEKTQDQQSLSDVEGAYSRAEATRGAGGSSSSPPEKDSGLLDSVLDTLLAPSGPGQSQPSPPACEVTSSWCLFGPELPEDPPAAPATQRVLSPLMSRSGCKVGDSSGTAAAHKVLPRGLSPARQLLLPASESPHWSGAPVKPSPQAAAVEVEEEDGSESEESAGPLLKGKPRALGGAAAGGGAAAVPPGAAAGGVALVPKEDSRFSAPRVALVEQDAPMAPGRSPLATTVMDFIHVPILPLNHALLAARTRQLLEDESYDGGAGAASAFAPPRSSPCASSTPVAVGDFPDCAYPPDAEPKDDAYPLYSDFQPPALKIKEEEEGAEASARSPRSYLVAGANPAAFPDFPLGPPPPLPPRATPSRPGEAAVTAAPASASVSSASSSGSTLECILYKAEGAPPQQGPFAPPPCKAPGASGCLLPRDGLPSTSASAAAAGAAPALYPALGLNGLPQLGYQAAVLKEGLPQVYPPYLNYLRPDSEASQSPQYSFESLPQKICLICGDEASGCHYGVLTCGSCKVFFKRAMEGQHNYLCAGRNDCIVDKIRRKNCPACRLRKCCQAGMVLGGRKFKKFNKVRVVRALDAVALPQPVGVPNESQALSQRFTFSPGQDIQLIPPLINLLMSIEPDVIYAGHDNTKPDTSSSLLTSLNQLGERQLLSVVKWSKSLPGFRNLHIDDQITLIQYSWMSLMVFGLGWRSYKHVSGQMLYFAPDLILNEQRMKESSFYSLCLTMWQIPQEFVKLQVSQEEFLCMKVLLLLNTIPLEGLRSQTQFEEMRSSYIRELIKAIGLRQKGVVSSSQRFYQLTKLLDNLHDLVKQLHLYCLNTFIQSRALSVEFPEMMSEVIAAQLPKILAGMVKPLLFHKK
How it was run: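 Cells (PR-UAS-bla HEK 293T, GripTite) were plated in assay medium containing 2% charcoal-stripped FBS and incubated 6 hr. Test compounds in DMSO were added for 16 hr at 37C. FRET substrate was then loaded for 2 hr at room temperature before fluorescence reading.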

[5] = qHTS assay to identify small molecule antagonists of the progesterone receptor (PR) signaling pathway - cell viability counter screen (AID 1346798); note: series mostly up to about 92 µM; nearly all actives have a fitted effect of over 50% in size
How it was run: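 Counter screen for cytotoxicity: viability of PR-UAS-bla HEK293T cells was measured with CellTiter-Glo luminescence following 16 hr compound exposure in the presence of R5020.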

[6] = qHTS assay to identify small molecule agonists of the progesterone receptor (PR) signaling pathway - cell viability counter screen (AID 1346799; calls by dose curve; note: nearly all actives have a fitted effect of over 45% in size)
How it was run: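 Cells (PR-UAS-bla HEK293T) are plated at 3,000/well in 2% charcoal-stripped FBS medium, rested 6 hr, dosed and incubated 16 hr at 37C. CellTiter-Glo is then added and luminescence measured after 30 min at room temperature.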

[7] = qHTS assay to identify small molecule antagonists of the TGF-beta/Smad signaling pathway - cell viability counter screen (AID 1346824); note: nearly all actives have a fitted effect of over 50% in size
How it was run: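 Cytotoxicity counter-screen run in the same wells as the beta-lactamase Smad reporter read: CellTiter-Glo luminescence after 30 min at room temperature. HEK 293T SBE-bla cells had 5 hr compound exposure at 37 C with TGF-beta1 (0.25 ng/mL stock).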

[8] = qHTS assay to identify small molecule agonists of the TGF-beta/Smad signaling pathway - cell viability counter screen (AID 1346829); note: top concentration of the series differs between compounds; nearly all actives have a fitted effect of over 45% in size
How it was run: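 Cytotoxicity counter screen: CellTiter-Glo luminescence (30 min, room temperature) measured in the SBE-bla HEK 293T reporter wells after 5 hr compound treatment at 37 C and the 2 hr substrate step.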

[9] = qHTS assay to identify small molecule agonists of the TGF-beta/Smad signaling pathway (AID 1346859; active = well fitted activation curve with a large enough effect in the signal ratio in the repeat runs, not every such curve was filed as active; the % refers to the signal ratio; note: series mostly up to about 77 µM)
How it was run: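 Reporter line: HEK 293T with stably integrated SBE-controlled beta-lactamase. Compound exposure lasts 5 hr at 37 C and 5% CO2; substrate loading follows for 2 hr at room temperature, with emission read at 460 and 530 nm.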

[10] = biological target: Thyrotropin-releasing hormone receptor (Homo sapiens) (UniProt P34981); assay: qHTS assay to identify small molecule antagonists of the thyrotropin-releasing hormone receptor (TRHR) signaling pathway (AID 1346877; active = well fitted inhibition curve with a large enough effect in the repeat runs, not every such curve was filed as active; note: series mostly up to about 51 µM)
Thyrotropin-releasing hormone receptor (Homo sapiens), sequence (P34981 whole entry, looked up): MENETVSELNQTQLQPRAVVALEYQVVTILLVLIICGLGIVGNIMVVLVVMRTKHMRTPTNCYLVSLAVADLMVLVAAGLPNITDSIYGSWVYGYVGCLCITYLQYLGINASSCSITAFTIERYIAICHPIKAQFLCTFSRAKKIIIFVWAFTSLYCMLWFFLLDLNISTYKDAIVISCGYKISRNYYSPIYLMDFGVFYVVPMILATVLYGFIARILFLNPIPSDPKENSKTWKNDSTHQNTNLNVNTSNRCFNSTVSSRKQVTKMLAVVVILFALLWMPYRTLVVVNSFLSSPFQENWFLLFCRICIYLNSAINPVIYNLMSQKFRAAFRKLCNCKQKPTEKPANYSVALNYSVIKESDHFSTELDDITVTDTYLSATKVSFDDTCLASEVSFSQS
How it was run: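 HEK293/TRHR cells, 18 h, 37 °C; Ca2+ dye 2 h; cpd 5 min RT; TRH 1 nM final; fluorescence read 3 min, 1 s intervals; 15 concs, triplicate.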

[11] = Human pregnane X receptor (PXR) small molecule agonists, qHTS cell viability counter screen (AID 1346977); note: nearly all actives have a fitted effect of over 50% in size
How it was run: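 Cytotoxicity counter screen run in the same wells as the PXR luciferase assay, using PXR-Luc HepG2 cells in charcoal-stripped serum medium. Viability: CellTiter-Fluor fluorescence after 24hr compound treatment.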

[12] = Caspase-3/7 induction in HepG2 cells by small molecules, qHTS assay (AID 1346978); note: nearly all actives have a fitted effect of over 15% in size
How it was run: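 Caspase-3/7 induction was measured by Caspase-Glo 3/7 luminescence (30 min, room temperature) after a 17 hr compound exposure of wild-type HepG2 cells seeded at 2,000 per well and pre-incubated 5 hr.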

[13] = Caspase-3/7 induction in CHO-K1 cells by small molecules, qHTS cell viability counter screen (AID 1346979); note: nearly all actives have a fitted effect of over 35% in size
How it was run: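 Cytotoxicity counter screen run in parallel with the caspase-3/7 assay: CHO-K1 cells, 16hr compound treatment at 37C, then CellTiter-Fluor for 1hr before fluorescence reading.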

[14] = Caspase-3/7 induction in CHO-K1 cells by small molecules, qHTS assay (AID 1346980); note: nearly all actives have a fitted effect of over 15% in size
How it was run: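 Luminescent Caspase-Glo 3/7 read (30min, room temperature) quantified apoptosis induction. Cells were wild-type CHO-K1, treated with compound for 17hr at 37 C and 5% CO2.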

[15] = Caspase-3/7 induction in HepG2 cells by small molecules, qHTS cell viability counter screen (AID 1346981); note: series mostly up to about 92 µM; nearly all actives have a fitted effect of over 30% in size
How it was run: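 Fluorescence read-out of live-cell protease activity (CellTiter-Fluor) after 1 hr with reagent. This was measured in the same wells as the caspase-3/7 luminescence, on HepG2 cells exposed to DMSO-dissolved compounds for 16 hr at 37 C.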

[16] = biological target: Nuclear receptor subfamily 1 group I member 2 (Homo sapiens) (UniProt O75469); assay: Human pregnane X receptor (PXR) small molecule agonists, qHTS assay (AID 1346982); note: nearly all actives have a fitted effect of over 35% in size; note: potency is the fitted concentration of half-maximal effect
Nuclear receptor subfamily 1 group I member 2 (Homo sapiens), sequence (O75469 whole entry, looked up): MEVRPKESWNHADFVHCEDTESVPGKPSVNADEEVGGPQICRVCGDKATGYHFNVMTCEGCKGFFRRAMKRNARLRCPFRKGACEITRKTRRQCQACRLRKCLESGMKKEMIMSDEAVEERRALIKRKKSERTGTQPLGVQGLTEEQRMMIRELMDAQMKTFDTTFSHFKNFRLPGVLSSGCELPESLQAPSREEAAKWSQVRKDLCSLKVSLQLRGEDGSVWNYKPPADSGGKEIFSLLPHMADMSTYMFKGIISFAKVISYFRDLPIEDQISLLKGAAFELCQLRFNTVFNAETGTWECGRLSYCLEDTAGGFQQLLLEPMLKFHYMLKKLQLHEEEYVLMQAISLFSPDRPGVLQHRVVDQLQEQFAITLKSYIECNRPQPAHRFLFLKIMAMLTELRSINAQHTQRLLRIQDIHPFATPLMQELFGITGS
How it was run: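 HepG2 PXR-Luc reporter line, 5% charcoal-stripped FBS; 5 hr pre-incubation, compound (DMSO) 24 hr at 37 C/5% CO2; ONE-Glo 30 min RT; luminescence read-out.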

[17] = biological target: Nuclear receptor subfamily 1 group I member 2 (Rattus norvegicus) (UniProt Q9R1A7); assay: Rat pregnane X receptor (rPXR) activation by small molecules, qHTS assay (AID 1346983); conditions: rPXR luciferase reporter cells, One-Glo luminescence, 24 h; max activation: active compounds read high; note: nearly all actives have a fitted effect of over 20% in size
Nuclear receptor subfamily 1 group I member 2 (Rattus norvegicus), sequence (Q9R1A7 whole entry, looked up): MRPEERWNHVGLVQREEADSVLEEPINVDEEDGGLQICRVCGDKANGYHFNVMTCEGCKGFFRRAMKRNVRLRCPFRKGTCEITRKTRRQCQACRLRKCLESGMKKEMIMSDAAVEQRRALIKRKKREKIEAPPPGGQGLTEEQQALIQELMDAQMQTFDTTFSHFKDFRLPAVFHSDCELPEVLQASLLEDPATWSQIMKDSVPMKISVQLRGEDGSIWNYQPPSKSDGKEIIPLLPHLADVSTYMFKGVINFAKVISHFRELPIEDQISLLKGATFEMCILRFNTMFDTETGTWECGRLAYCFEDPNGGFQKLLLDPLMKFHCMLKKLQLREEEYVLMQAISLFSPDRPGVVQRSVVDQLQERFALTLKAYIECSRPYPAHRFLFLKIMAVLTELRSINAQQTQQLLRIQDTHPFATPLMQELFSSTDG
How it was run: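 Luminescent readout (One-Glo luciferase, 30 min room temperature) followed 24 hr compound treatment at 37 C of rPXR cells plated 2,000 per well and preincubated 5hr; qHTS format with compounds delivered in DMSO.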

[18] = biological target: Progesterone receptor (Homo sapiens) (UniProt P06401); assay: qHTS assay to identify small molecule antagonists of the progesterone receptor (PR) signaling pathway (AID 1346795; active = well fitted inhibition curve with a large enough effect in the signal ratio in the repeat runs, not every such curve was filed as active; the % refers to the signal ratio)
How it was run: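 Antagonist mode: compounds tested against 1 nM (final) promegestone stimulation in HEK293T cells expressing PR-UAS-bla reporter, 16 hr at 37C, 5% CO2; beta-lactamase activity detected via B/G FRET substrate after 2 hr at room temperature.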

[19] = biological target: Thyrotropin-releasing hormone receptor (Homo sapiens) (UniProt P34981); assay: qHTS assay to identify small molecule agonists of the thyrotropin-releasing hormone receptor (TRHR) signaling pathway (AID 1346891; calls by dose curve;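 note: HEK293 cells expressing TRHR with calcium dye readout; series mostly up to about 58 µM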)
How it was run: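 Cells: TRHR-Hek293, seeded and incubated 18 h. Dye loading: 2 h at 37 °C. Compound added from DMSO stock by pin tool. Read-out: kinetic calcium fluorescence over 3 min.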
% is set by controls: 0 for no effect and ±100 for the full control effect.

NCC1CCC(C(=O)Oc2ccc(CCC(=O)O)cc2)CC1 (stereo not given)
inactive: outcome [1] | outcome [2] | outcome [3] | Potency [4] | outcome [5] | Potency [6] | outcome [7] | outcome [8] | outcome [9] | outcome [10] | outcome [11] | outcome [12] | Potency [13] | outcome [14] | outcome [15] | Potency [16] | max activation [17] -5.61%

C[C@H]1COc2c(C3(N)CC3)c(F)cc3c(=O)c(C(=O)O)cn1c23
inactive: outcome [1] | outcome [2] | outcome [3] | Potency [4] | outcome [5] | Potency [6] | outcome [7] | outcome [8] | outcome [9] | outcome [11] | outcome [12] | Potency [13] | outcome [14] | outcome [15] | Potency [16] | max activation [17] -2.87%

CC(C)(C)OC=O
inactive: outcome [1] | outcome [2] | outcome [3] | Potency [4] | Potency [6] | outcome [7] | outcome [8] | outcome [9] | outcome [11] | outcome [12] | Potency [13] | outcome [15] | Potency [16]

C=CC(=O)CC
inactive: outcome [1] | outcome [2] | outcome [3] | Potency [4] | Potency [6] | outcome [7] | outcome [8] | outcome [9] | outcome [11] | outcome [12] | Potency [13] | outcome [14] | outcome [15] | Potency [16]

CC1(C)CC(N)CC(C)(C)N1
inactive: outcome [1] | outcome [2] | Potency [4] | Potency [18] | Potency [6] | outcome [7] | outcome [8] | outcome [9] | outcome [10] | Potency [19] | outcome [11] | outcome [12] | Potency [13] | outcome [14] | outcome [15] | Potency [16]

CCOCCOCCOC(C)=O
inactive: outcome [1] | outcome [2] | outcome [3] | Potency [4] | Potency [18] | Potency [6] | outcome [8] | outcome [9] | outcome [11] | outcome [12] | Potency [13] | outcome [14] | outcome [15] | Potency [16]

O=Cc1ccccc1S(=O)(=O)O
inactive: outcome [1] | outcome [3] | Potency [4] | Potency [18] | outcome [5] | Potency [6] | outcome [7] | outcome [8] | outcome [9] | outcome [11] | outcome [12] | Potency [13] | outcome [14] | outcome [15] | Potency [16]

C/C(=N\O)c1ccc(OCC(=O)N2CCCCC2)cc1
inactive: outcome [1] | outcome [3] | Potency [4] | Potency [18] | outcome [5] | Potency [6] | outcome [7] | outcome [8] | outcome [9] | outcome [10] | Potency [19] | outcome [11] | outcome [12] | Potency [13] | outcome [14] | outcome [15]
active: Potency [16] 10.6 µM

CCO/C=C1\N=C(c2ccccc2)OC1=O
inactive: outcome [1] | outcome [2] | outcome [3] | Potency [18] | Potency [6] | outcome [7] | outcome [9] | outcome [11] | outcome [12] | Potency [13] | outcome [14] | outcome [15] | Potency [16]

O=C(O)P(=O)(O)O
inactive: outcome [1] | outcome [2] | outcome [3] | Potency [4] | outcome [5] | outcome [7] | outcome [9] | outcome [10] | outcome [11] | outcome [12] | Potency [13] | outcome [14] | outcome [15] | Potency [16] | max activation [17] -4.52%

O=c1c(O)c(O)c1=O
inactive: outcome [1] | outcome [2] | outcome [3] | outcome [5] | Potency [6] | outcome [7] | outcome [8] | outcome [9] | outcome [11] | outcome [12] | Potency [13] | outcome [14] | outcome [15] | Potency [16]

COc1cc(NS(=O)(=O)c2ccc(N)cc2)ncn1
inactive: outcome [1] | outcome [2] | outcome [3] | Potency [18] | outcome [5] | Potency [6] | outcome [7] | outcome [9] | outcome [10] | outcome [11] | outcome [12] | Potency [13] | outcome [14] | outcome [15] | max activation [17] -2.45%

COC(=O)c1cc(Cl)c(NC(C)=O)cc1OC
inactive: outcome [1] | outcome [2] | outcome [3] | Potency [4] | outcome [7] | outcome [8] | outcome [9] | outcome [11] | outcome [12] | Potency [13] | outcome [14] | outcome [15] | Potency [16]

Cc1ccc(Br)cc1
inactive: outcome [1] | outcome [3] | Potency [4] | Potency [18] | outcome [5] | Potency [6] | outcome [7] | outcome [8] | outcome [9] | outcome [10] | Potency [19] | outcome [11] | outcome [12] | Potency [13] | outcome [14] | outcome [15] | Potency [16]

Cc1nnc(C(=O)NC(C)(C)c2nc(C(=O)NCc3ccc(F)cc3)c(O)c(=O)n2C)o1
inactive: outcome [1] | outcome [2] | outcome [3] | outcome [5] | Potency [6] | outcome [8] | outcome [10] | Potency [19] | outcome [11] | outcome [12] | Potency [13] | outcome [14] | outcome [15] | Potency [16]

O=C(OOC(=O)c1ccccc1)c1ccccc1
inactive: outcome [1] | outcome [2] | outcome [3] | Potency [18] | outcome [5] | Potency [6] | outcome [8] | outcome [9] | outcome [10] | outcome [11] | outcome [12] | Potency [13] | outcome [14] | outcome [15] | Potency [16] | max activation [17] -2.52%

CCCC(C)C(O)CC (stereo not given)
inactive: outcome [1] | outcome [2] | outcome [3] | Potency [4] | Potency [18] | Potency [6] | outcome [7] | outcome [8] | outcome [9] | outcome [11] | outcome [12] | Potency [13] | outcome [14] | outcome [15] | Potency [16]

O=C(c1ccccc1)c1cccc(O)c1
active: Potency [16] 55.3 µM
inactive: outcome [1] | outcome [2] | outcome [3] | Potency [4] | Potency [6] | outcome [7] | outcome [8] | outcome [9] | outcome [10] | Potency [19] | outcome [11] | outcome [12] | Potency [13] | outcome [14] | outcome [15]
